Measured values taken from ChEMBL document CHEMBL4888484, “Replenishing the malaria drug discovery pipeline: Screening and hit evaluation of the MMV Hit Generation Library 1 (HGL1) against asexual blood stage Plasmodium falciparum ,using a nano luciferase reporter read-out” (2022).
The campaign covered roughly 4,800 compounds. About 410 (8.5%) showed an effect of 50% or more. The list comes from a sample in which strong results are over-represented; it also holds similar structures and randomly drawn compounds.

Each compound was assayed on Plasmodium falciparum (assay: Confirmatory screen in NF54 pLDH assay, in single point, at 2uM, 72h). Details: timepoint 72 hour.
Type: functional, Erythrocyte

Point of comparison: O=S1(=O)N=C(n2ccnc2)c2ccccc21, “% Inhibition” value -17%. Against it:
- Cc1nn(C)c(NC(=O)Nc2cccc(Cl)c2)c1C1=CCCCC1 — higher, -9%
- O=C(Nc1cccc(Cl)c1)c1ccc(-c2cnc(N3CCCC3)nc2)cc1 — lower, -19%
- O=C(Nc1cccc(Cl)c1)Nc1cccc(-c2cnc3n2CCC3)c1 — higher, 75%
- O=C(Cn1cccn1)Nc1cccc(S(=O)(=O)N2CCCC2)c1 — higher, -8%
- C[C@@H](C1CCCC1)N1C(=O)NC(CC(F)(F)F)C1=O (stereo partly specified) — lower, -23%
- O=C(NS(=O)(=O)C1CCOCC1)c1csc(-c2ccco2)n1 — higher, -10%
- COc1ccccc1Cn1cnc2c1c(=O)n(C1CCCCC1)c(=O)n2-c1ccccc1Cl — higher, 90%
- COc1ccccc1-n1c(=O)n(C2CCCC2)c(=O)c2c1ncn2Cc1ccccc1Cl — higher, 34%
- Cc1ccccc1Cn1cnc2c1c(=O)n(C1CCCCC1)c(=O)n2-c1ccccc1Cl — higher, 82%
- COC(=O)c1ncn2c1C(=O)N(Cc1ccccc1OC)[C@](C)(C(=O)NC1CCCCC1)C2 — higher, 11%
- Cn1ncn(CC(=O)c2cccc(Cl)c2Cl)c1=O — higher, -14%
- O=C(CN1C(=O)N[C@H](c2ccc(F)cc2)C1=O)Nc1ccc2c(c1)OCCO2 — higher, 5%
- CC(C)(C)CC(C)(C)NC(=O)c1ccc2nc(N3C(=O)CCC3=O)sc2c1 — higher, 9%
- C[C@H](c1ccccc1)N1C(=O)[C@@H]2CN(C(=O)CC(C)(C)C)CCN2C1=O — higher, -13%
- Cc1ccc(CCC(=O)N2CC[C@H](C)S(=O)(=O)CC2)s1 — higher, 9%
- C[N+]12CCCCC1C(OC(=O)C1(c3ccccc3)CCCC1)CCC2 (stereo unspecified) — higher, 60%
- O=C1C2ON(c3ccccc3)C(c3ccncc3)C2C(=O)N1c1ccc2ccccc2c1 (stereo unspecified) — higher, 8%
- COc1ccc2cc3n(c2c1)C[C@@](C)(C(=O)NC1CCCC1)N(Cc1ccc(F)cc1)C3=O — higher, 13%
- Cc1cc(C)nc(N[C@H](c2ccc(F)cc2)c2cc(C)sc2NC(=O)c2ccccc2)n1 — higher, 6%
- Cc1ccc(C2=C[C@@H](c3ccc(Cl)cc3)n3nc(NC(=O)c4ccccc4)nc3N2)cc1 — higher, 90%
- Cc1ccc([C@@H]2C=C(C(=O)O)Nc3c(C(N)=O)nnn32)cc1 — higher, -12%
- COc1cc([C@@H]2C=C(c3ccc(Cl)cc3)Nc3ncnn32)ccc1OCc1ccc(Cl)cc1 — higher, 4%
- Cc1cccc(OC(=O)O[C@H]2c3nccnc3C(=O)N2c2ccc(Cl)cn2)c1 — higher, 16%
- CN(C)c1ccc2c(c1)CN(C(=O)c1ccccc1S(C)(=O)=O)CC2 — higher, -5%
- O=C(COc1ccc(Cl)cc1)N[C@H](CO)CC1CCCC1 — higher, 4%
- CS(=O)(=O)n1cnc2cc(F)c(F)cc21 — higher, -8%
- COc1ccc(-c2cc(-c3ccccc3)nc(N3CCC(C)CC3)n2)cc1 — higher, 43%
- COc1ccc(-[n+]2c(-c3ccc(-c4ccccc4)cc3)cn3c2COCC3)cc1 — higher, 60%
- COc1ccc(N2CCN(c3nc(-c4ccccc4)cs3)CC2)cc1 — higher, 0%
- COc1ccc(CCc2nnc3n2CCOC3)cc1 — higher, -1%
- COc1ccc(-[n+]2c(-c3ccccc3)cn3c2CCC3)cc1 — higher, 59%
- COc1ccc(-c2nnc(COc3ccc(-c4ccccc4)cc3)s2)cc1 — higher, -10%
- O=C(Cn1c(=O)n(Cc2ccco2)c(=O)c2ccccc21)NC1CCCCC1 — higher, 10%
- Cc1noc([C@H]2CCCN(C(=O)c3cc4c(s3)CCC4)C2)n1 — higher, -5%
- O=C1c2ccccc2N[C@]2(C(=O)Nc3ccccc32)N1c1ccc2c(c1)OCO2 — lower, -25%
- Cc1nn(-c2ncc(C(F)(F)F)cc2Cl)c(=O)n1-c1ccc(OCc2ccccc2)cc1 — higher, -12%
- CCCCN(CC)c1ncc(C(=O)Nc2ccc(OCC)cc2)c(N)n1 — higher, 15%
- Cc1ccc(NC(=O)Nc2cc(C)ccc2N2CCCN(Cc3ccc(F)cc3)C2=O)cc1 — higher, 30%
- Cc1cccc(CNC(=O)NC2CCOC2c2ccc(Cl)cc2)n1 (stereo unspecified) — higher, -15%
- Cc1cc(C)nc(NCCC[C@H]2CCCCO2)n1 — higher, -15%
- Cc1cccc(CN(Cc2cccc(C)n2)C[C@H]2CCCCO2)n1 — higher, 90%
- CC(C)c1nc(CN(C)[C@@H](C)C(=O)Nc2nccs2)cs1 — higher, 23%
- CC(C)NC(=O)C(=O)Nc1nccs1 — lower, -19%
- CC(C)N(CC(=O)Nc1nccs1)Cc1ccccn1 — higher, 59%
- CCN1C(=O)CCN(C(=O)c2ccnn2C)CC12CCOCC2 — higher, 3%
- Brc1cccc2c1OCC[C@@H]2Nc1ncnc2nc[nH]c12 — higher, 4%
- Oc1ccccc1-c1cnc(C(F)(F)F)s1 — higher, 90%
- Oc1nc(-c2cccc(C(F)(F)F)c2)sc1-c1ccccc1 — higher, 2%
- Cc1ccc(OCC(=O)Nc2cc(C)nn2-c2nc3c(cnn3-c3ccc(C)c(C)c3)c(=O)[nH]2)cc1 — higher, 57%
- COc1ccc(-n2ncc3c(NCCNC(=O)c4ccccc4Cl)nc(C)nc32)cc1 — lower, -27%
- Cc1ccc(OCC(=O)Nc2ccc(N3CCn4c(nc5ccccc54)C3)cc2Cl)cc1 — lower, -20%
- CN(CCCNC(=O)C(=O)Nc1ccn(C)n1)c1cccc(F)c1 — higher, 10%
- COCCOC(=O)c1cc(C(F)(F)F)cc(C(=O)OCCOC)n1 — higher, 11%
- CN(Cc1nccn1C)C(=O)c1cc2ccccc2[nH]1 — higher, 15%
- Cn1c(=O)c2c(ncn2CC(=O)N(Cc2ccccc2)C2CC2)n(C)c1=O — higher, 2%
- CCCn1c(C)cnc1C1CN(S(=O)(=O)c2cc(Cl)ccc2Cl)C1 — higher, 6%
- Cn1c(C(C)(C)C)nc2cc(NC3CCC4(CC3)OCCO4)ccc21 — higher, -16%
- COCc1cc(F)ccc1NC(=O)NC1CCN(c2cc(C)nc(C)n2)CC1 — higher, 5%
- Cn1ncc2c(N3CC(=O)N(C4CC4)C3)ncnc21 — higher, -15%
- C[C@@H]1CN(CCN(C)C(=O)Nc2nc(C3CC3)cs2)C[C@H](C)O1 — higher, 9%
- Cc1c(C)n(CC(O)CNC(C)c2ccccc2)c2c(Cl)cccc12 (stereo unspecified) — higher, 73%
- CC(NCC(O)Cn1c(-c2ccccc2)c(-c2ccccc2)c2ccc3ccccc3c21)c1ccccc1 (stereo unspecified) — higher, 86%
- Cc1c(C)n(C[C@H](O)Cn2c(C(F)(F)F)nc3ccccc32)c2c(Cl)cccc12 — higher, -15%
- CCC(C)NCC(O)Cn1c(-c2ccccc2)c(-c2ccccc2)c2cc(C)ccc21 (stereo unspecified) — higher, 92%
- Cc1cccc(C(=O)Nc2c(C#N)c(-c3ccccc3)c(-c3ccccc3)n2Cc2ccccc2)c1 — higher, 13%
- Cc1c(C)n(C[C@@H](O)CNC2CCCC2)c2c(Cl)cccc12 — lower, -18%
- O=S(=O)(c1c(Cl)cccc1Cl)N1CCC[C@@H]1CN1CCCC1 — higher, 8%
- Cc1cc(CN2C(=O)N[C@@]3(CCCCc4ccccc43)C2=O)no1 — higher, 6%
- COc1ccc([C@H](NC(=O)CCc2ccccc2)c2c(O)ccc3ccccc23)cc1 — higher, -6%
- Cc1cc(N2CCn3c(nc4ccccc43)C2)ccc1NC(=O)C1CCCCC1 — higher, 14%
- CN1c2ccccc2C(=O)N[C@@H]1c1ccccc1OCc1ccccc1 — higher, -4%
- COc1cccc(-n2c(C)cc(C(=O)N3CCNC(=O)CC3)c2C)c1 — higher, -5%
- N#Cc1c(NC(=O)Nc2cn3ccccc3c2C#N)cn2ccccc12 — higher, 35%
- O=C(NCC(N1CCOCC1)C(F)(F)F)C1CC12CCOC2 (stereo unspecified) — higher, 14%
- O=c1[nH]c2nc(N3CCCCC3)ncc2c(=O)n1Cc1ccco1 — higher, -14%
- Cc1nc([C@@H](NC(=O)c2cc(Cl)cn2C)c2cnn(C)c2)no1 — higher, -10%
- Clc1ccc(COc2ccc(CNC3CCCCC3)cc2Br)cc1 — higher, -12%
- O=C(NC[C@H]1CCS(=O)(=O)C1)c1ccc2[nH]c3c(c2c1)CCCC3 — higher, -6%
- COc1cc(C(C)(C)C)c(OCC(=O)N(c2ccccc2)c2ccccc2)cc1C(C)(C)C — higher, 7%
- Cc1ccc(Oc2cc(C#N)c(C#N)cc2N2CCOCC2)cc1C — higher, -9%
- Cc1nc2ccccc2cc1OCc1ccc(F)cc1 — higher, 12%
- CC[N+](C)(CC)CCOc1cc(C)c2ccccc2n1 — higher, 40%
- COC(=O)c1ccccc1NC(=O)NCCn1nnc2cc(S(=O)(=O)N(C)C)ccc21 — higher, 32%
- CCN1C(=O)Cc2cc(NS(=O)(=O)Cc3ccccc3)ccc21 — higher, 12%
- COc1ccc(CN2CC[C@@H]3C(=O)NCCCCCCN(Cc4ccncc4)[C@@H]3C2)cc1Cn1ccnc1 — higher, 37%
- COc1ccc(CNCc2ccc(C)cc2)cc1Cn1ccnc1 — higher, 69%
- COc1cc(CNCCN2CCOCC2)ccc1OCc1ccc(C)cc1 — higher, 10%
- Cc1ccc(NS(=O)(=O)c2ccc(NC(=O)CN(c3cc(Cl)ccc3C)S(C)(=O)=O)cc2)cc1C — higher, -13%
- Cc1cc(-c2nc(C3(c4ccncc4)CCC3)no2)ccn1 — higher, 4%
- COc1ccc(F)cc1S(=O)(=O)N1CCc2noc(N)c2C1 — higher, 63%
- COc1ccc(OC)c(S(=O)(=O)N2C[C@H]3CCCC(=O)N[C@H]3C2)c1 — higher, 9%
- COc1ccc(S(=O)(=O)N2CCC(c3cc(N)on3)CC2)cc1Cl — higher, 40%
- COc1ccccc1OCC(=O)Nc1ccccc1-n1cnnc1C — higher, 12%
- C[C@H](NC(c1ccccc1)c1ccccc1)c1nnc(-c2cccs2)o1 — higher, 7%
- Cc1cc(CS(=O)(=O)NCCOc2ccc(Cl)cc2)on1 — higher, 2%
- CCCOc1ccc(Nc2cc(C)nc3ccc(Cl)cc23)cc1 — higher, 63%
- CC(C)(C)C1CC(NC(=O)C2CC=CC2)CCO1 (stereo unspecified) — higher, -1%
- c1cc(-c2nc3cc4ccccc4cc3[nH]2)nc(-c2nc3cc4ccccc4cc3[nH]2)c1 — higher, 97%
- c1ccc2cc(-c3ccc4ccccc4n3)ccc2c1 — higher, 16%
- Cc1cccc(C)c1OCC(=O)Nc1ccc(-c2nc3cc4ccccc4cc3[nH]2)cc1 — higher, 18%
